These results are taken from PubChem BioAssay (NCATS).

The structures appear in SMILES notation. Records with an inconclusive call do not appear. The source made the active and inactive calls. The call rests on the fitted dose curve.
Potency means the concentration at half of the fitted maximal effect.

This experiment can be described thus: Confirmatory qHTS to identify inhibitors of SARS-CoV-2 cell entry (AID 1645844). Further: nearly all actives have a fitted effect of over 45% in size. The following applies: SARS-CoV-2 pseudotyped particle cell entry, luciferase; series mostly up to 57.2 µM. From the text:
Assay Provider: Wei Zheng, Ph.D.
National Center for Advancing Translational Sciences, National Institute of Health, Rockville, MD.
SARS-CoV-2 spike protein, within the viral envelope, mediates viral attachment and infection of host cells. The SARS-CoV-2 spike protein specifically binds to the host receptor ACE2 (Angiotensin-converting enzyme 2). This interaction promotes endocytosis of the viral particle, additional events lead to viral-host cell membrane fusion and release of the viral contents, allowing viral replication.
While SARS-CoV-2 requires BSL-3 facilities for live virus work, pseudotyped partices (PP) that incorporate SARS-CoV-2 spike proteins without replication elements could facilitate studies on viral entry mechanisms in a BSL-2 setting. This PP cell entry assay could also enable screening of small molecule compound libraries in BSL-2 setting to identify inhibitors of SARS-CoV-2 cell entry.
SEQUENCE No. (e.g., 1, 2, 3, etc.); […] (e.g., Cells, Incubation, Reagent, etc.); VALUE and DESCRIPTION.
1. Cells. Seed 1500 HEK293-ACE2 cells (Expi293F with stable expression of human ACE2) in 2 uL/well media (DMEM, 10% FBS, 1x L-glutamine, 1x Pen/Strep, 1 ug/ml puromycin) in white 1536-well assay plates (Greiner #782073).
2. Incubation. Incubate at 37C with 5% CO2 overnight (~16 h).
3. Compounds. Dispense 23 nL/well compounds in DMSO via pin transfer.
4. Incubation. Incubate for 1 hr at 37C 5% CO2.
5. Reagent. Dispense 2 uL/well of SARS-CoV-2-S pseudotyped particles (PP). [a] PPs are produced with murine leukemia virus pseudotyping). [b] SARS-CoV-2-S is Wuhan-Hu-1 sequence (BEI #NR-52420) with C-terminal 19 amino acid truncation.
6. Centrifugation. […]
7. Incubation. Incubate at for 48 hr at 37C 5% CO2
8. Centrifugation. Remove supernatant with gentle centrifugation using a Blue Washer (BlueCat Bio).
9. Reagent. Dispense 4 uL/well of Bright-Glo Luciferase detection reagent (Promega #E2620).
10. Incubation. Incubate for 5 min at room temperature.
11. Detection. Read luminescence signal (Viewlux plate reader, PerkinElmer). Data was normalized with wells containing SARS-CoV-2-S PP as 100%, and wells containing bald PP (no fusion protein) as 0%.
For orientation: Quantitative high-throughput screening tests each substance at several concentrations.
Take `Clc1ccccc1C(c1ccccc1)(c1ccccc1)n1ccnc1`: the Potency was 24.1 µM (active).

On to `CCCCC(CC)COC(=O)C(C#N)=C(c1ccccc1)c1ccccc1` (stereo not given), for which the Potency was 27.1 µM (active).

Regarding `COCCOC(=O)C1=C(C)NC(C)=C(C(=O)OC/C=C/c2ccccc2)C1c1cccc([N+](=O)[O-])c1` (stereo not given), the Potency was 24.1 µM (active). In the case of `O=C1NC2CCCCN2C12CCN(CCCN1c3ccccc3CCc3ccc(Cl)cc31)CC2` (stereo not given), the Potency was 15.2 µM (active). In the case of `CN(C(=O)c1c(O)c2ccccc2n(C)c1=O)c1ccccc1`, the Potency result is “inactive”. Next, `CC1=CC(=O)c2ccccc2C1=O`: 19.2 µM (active); `CCCOc1ccc2nc(NC(=O)OC)[nH]c2c1`: 0.764 µM (active); `CCC(=O)C(CCN(C)C)(c1ccccc1)c1ccccc1`: 12.1 µM (active).

With `CCOC(=O)C1=C(C)NC(C)=C(C(=O)OCC)C1c1ccccc1/C=C/C(=O)OC(C)(C)C`, the Potency was 0.961 µM (active). Next, `CC(=O)c1ccc2c(c1)N(CCCN1CCC(CCO)CC1)c1ccccc1S2`: 22.4 µM (active); `c1ccc2c(c1)Sc1ccccc1N2CC1CN2CCC1CC2` (stereo not given): 4.82 µM (active). For `CN(C)CCOC(c1ccccc1)c1ccc(Br)cc1` (stereo not given), the Potency is 2.41 µM (active). Turning to `Oc1ccc(Cl)cc1Cc1cc(Cl)ccc1O`, the Potency was 0.0152 µM (active).

For the molecule `CCCCCOc1ccccc1/C(=C\SC)n1ccnc1`, the Potency was 24.1 µM (active). Next, `COC(=O)C1=C(C)NC(C)=C(C(=O)OC(C)(C)CN(C)CCC(c2ccccc2)c2ccccc2)C1c1cccc([N+](=O)[O-])c1` (stereo not given): 6.07 µM (active).

With `CN1CCC(=C2c3ccccc3CCc3sccc32)CC1`, the Potency was 21.5 µM (active).

As to `CCCSS/C(CCO)=C(\C)N(C=O)Cc1cnc(C)nc1N`, the Potency entry is “inactive”.

Consider `CN1CCCCC1CCN1c2ccccc2Sc2ccc(S(C)=O)cc21` (stereo not given), for which the Potency is 1.08 µM (active). As to `O[C@@H](COc1cccc2ncccc12)CN1CCN(C2c3ccccc3[C@@H]3[C@H](c4ccccc42)C3(F)F)CC1` (stereo not given in full), the Potency is 19.2 µM (active).

With `Oc1c(Cl)cc(Cl)cc1Sc1cc(Cl)cc(Cl)c1O`, the Potency is 2.71 µM (active).

Consider `CCN(CC)CCOc1ccc(/C(=C(\Cl)c2ccccc2)c2ccccc2)cc1`, for which the Potency was 21.5 µM (active). Next, `O=C(CCCN1CCN(c2ccc(F)cc2)CC1)NC1c2ccccc2CSc2ccccc21` (stereo not given): 1.92 µM (active).

`CN(C)CCCN1c2ccccc2Sc2ccccc21`: the Potency is 27.1 µM (active). In the case of `C=CC[C@]1(O)CC[C@H]2[C@@H]3CCC4=CC(=O)CCC4=C3C=C[C@@]21C`, the Potency is 15.2 µM (active). Regarding `COC(=O)[C@H]1[C@H]2C[C@@H]3c4[nH]c5cc(OC)ccc5c4CCN3C[C@H]2C[C@@H](OC(=O)/C=C/c2ccc(O)c(OC)c2)[C@@H]1OC`, the Potency was 30.4 µM (active). Next, `O=C(Nc1ccccc1)OCC(CN1CCCCC1)OC(=O)Nc1ccccc1` (stereo not given): “inactive”; `CC#C[C@]1(O)CC[C@H]2[C@@H]3C[C@H](C)C4=CC(=O)CC[C@]4(C)[C@H]3CC[C@@]21C`: 27.1 µM (active); `CCCCCC(=O)O[C@]1(C(C)=O)CC[C@H]2[C@@H]3CCC4=CC(=O)CC[C@]4(C)[C@H]3CC[C@@]21C`: 24.1 µM (active). Next, `O=c1[nH]c(=O)n([C@H]2C[C@H](O)[C@@H](CO)O2)cc1C(F)(F)F`: 0.0857 µM (active); `CCCCCCOC(=O)NC(=N)c1ccc(NCc2nc3cc(C(=O)N(CCC(=O)OCC)c4ccccn4)ccc3n2C)cc1`: 10.8 µM (active).
